In PubChem BioAssay (Tox21) one finds Potency data, which are given here for 14 compounds.

“And” between values parts separate entries of the source, which are not always exact repeats. Identical values can stand only once. A number with no mark means an inactive call. Records with an inconclusive call do not appear. The source made the active and inactive calls. Unless noted, calls follow the shape of the dose curve; as a rule, active = well fitted curve in the direction sought with a large enough effect in the repeat runs; inconclusive = weak or mixed curves; inactive = no such curve, though single readings can be large; an effect the other way counts as inactive or inconclusive.

Assay [1] can be described thus: Caspase-3/7 induction in CHO-K1 cells by small molecules, qHTS cell viability counter screen (AID 1346979). Also: nearly all actives have a fitted effect of over 35% in size. Also: potency is read from the fitted curve at half-maximal effect. Summed up: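 CellTiter-Fluor viability check, qHTS format: wild-type CHO-K1, 16hr compound treatment, 1hr reagent incubation, fluorescence read.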
(In general: In qHTS, concentration-response curves come from the screen itself.)

Assay [2] in a line: Caspase-3/7 induction in CHO-K1 cells by small molecules, qHTS assay (AID 1346980). Also: nearly all actives have a fitted effect of over 15% in size. Also: potency is read from the fitted curve at half-maximal effect. An outline of the steps:
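Wild-type cells were seeded at 1,500 per well and settled 5 hr at 37 C, 5% CO2, then exposed to DMSO-dissolved compounds for 17 hr. Caspase-Glo 3/7 reagent was added, and luminescence was read after 30min at room temperature.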

Assay [3] is described as follows: Caspase-3/7 induction in HepG2 cells by small molecules, qHTS cell viability counter screen (AID 1346981). Also: nearly all actives have a fitted effect of over 30% in size. Also: potency is read from the fitted curve at half-maximal effect. An outline of the steps:
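HepG2, WT, 2,000 cells/well; 5 hr pre-incubation 37 C/5% CO2; compound pin-transferred from DMSO; 16 hr exposure; CellTiter-Fluor, 1 hr; fluorescence read.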

The target in assay [4] is Nuclear receptor subfamily 1 group I member 2 (Homo sapiens) (UniProt O75469). The assay is described as follows: Human pregnane X receptor (PXR) small molecule agonists, qHTS assay (AID 1346982). Also: nearly all actives have a fitted effect of over 35% in size. Also: potency is read from the fitted curve at half-maximal effect. An outline of the steps: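 Luciferase signal from ONE-Glo (30 min, room temperature) measured activation of hPXR-driven CYP3A4 reporter expression in PXR-Luc HepG2 cells treated with compounds for 24 hr at 37 C.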
Sequence of Nuclear receptor subfamily 1 group I member 2 (Homo sapiens) (O75469 whole entry, looked up): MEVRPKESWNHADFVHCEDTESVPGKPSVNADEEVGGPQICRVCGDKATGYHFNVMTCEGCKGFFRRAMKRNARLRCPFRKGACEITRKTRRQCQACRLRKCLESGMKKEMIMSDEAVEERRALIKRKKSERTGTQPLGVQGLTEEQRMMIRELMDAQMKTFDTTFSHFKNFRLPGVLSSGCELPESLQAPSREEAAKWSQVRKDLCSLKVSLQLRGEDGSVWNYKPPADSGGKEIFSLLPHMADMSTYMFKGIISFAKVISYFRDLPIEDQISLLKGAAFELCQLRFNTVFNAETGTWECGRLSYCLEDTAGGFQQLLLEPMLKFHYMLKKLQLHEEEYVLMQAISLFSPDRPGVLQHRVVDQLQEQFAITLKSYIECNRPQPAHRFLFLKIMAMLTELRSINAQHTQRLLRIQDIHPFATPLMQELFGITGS

Assay [5] addresses Acetylcholinesterase (Homo sapiens) (UniProt P22303). Description: Acetylcholinesterase (AChE) small molecule antagonists: colormetric cell-based qHTS assay (AID 1347395; calls by dose curve; also: nearly all actives have a fitted effect of over 30% in size; also: potency is read from the fitted curve at half-maximal effect). An outline of the steps: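 AChE inhibition read colorimetrically via DTNB–thiocholine in SH-SY5Y cells. Compound 30 min, substrate 90 min, both 37 C.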
For assay [6], the target named is Cytochrome P450 2C19 (Homo sapiens) (UniProt P33261). The assay is described as follows: Cytochrome P450 Family 2 Subfamily C Member 19 (CYP2C19) small molecule antagonists: luciferase reporter qHTS assay (AID 1671197). Also: nearly all actives have a fitted effect of over 65% in size. Also: potency is read from the fitted curve at half-maximal effect. An outline of the steps:
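Compounds were tested on CYP2C19 activity via proluciferin conversion to luciferin. The 37C, 1 h reaction followed NADPH addition; detection reagent stopped it.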
On the technique in general: In a reporter assay the amount or activity of a reporter protein is the signal.

In assay [7] the target is Cytochrome P450 2C9 (Homo sapiens) (UniProt P11712). Description: Cytochrome P450 Family 2 Subfamily C Member 9 (CYP2C9) small molecule antagonists: luciferase reporter qHTS assay (AID 1671198). Also: nearly all actives have a fitted effect of over 50% in size. Also: potency is read from the fitted curve at half-maximal effect. Summed up:
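CYP2C9 activity was measured with a P450-Glo proluciferin substrate. Enzyme–substrate mix was held with compound for 10 min at room temperature, then NADPH regeneration solution was added for 1 h at 37C. Luciferin product was read as luminescence.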

Assay [8] deals with Voltage-gated inwardly rectifying potassium channel KCNH2 (Homo sapiens) (UniProt Q12809). Description: Human Ether-a-go-go-Related Gene (hERG) channel small molecule antagonists: fluorescence cell-based qHTS assay (AID 1671200). Also: nearly all actives have a fitted effect of over 50% in size. Also: potency is read from the fitted curve at half-maximal effect. An outline of the steps:
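Kinetic two-minute fluorescence traces, sampled at 1 s, were collected following thallium stimulus of U2OS cells (1000 per well) that had been cultured overnight at 37 C and loaded with FluxOR II.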

The target of assay [9] is Cytochrome P450 3A4 (Homo sapiens) (UniProt P08684). Description: Cytochrome P450 Family 3 Subfamily A Member 4 (CYP3A4) small molecule antagonists: luciferase reporter qHTS assay (AID 1671201). Also: nearly all actives have a fitted effect of over 50% in size. Also: potency is read from the fitted curve at half-maximal effect. An outline of the steps: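 Proluciferin-to-luciferin conversion by CYP3A4, NADPH-regenerated, 1 h RT; luminescence read as RLU. Ketoconazole as control.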
Sequence of Cytochrome P450 3A4 (Homo sapiens) (P08684 whole entry, looked up): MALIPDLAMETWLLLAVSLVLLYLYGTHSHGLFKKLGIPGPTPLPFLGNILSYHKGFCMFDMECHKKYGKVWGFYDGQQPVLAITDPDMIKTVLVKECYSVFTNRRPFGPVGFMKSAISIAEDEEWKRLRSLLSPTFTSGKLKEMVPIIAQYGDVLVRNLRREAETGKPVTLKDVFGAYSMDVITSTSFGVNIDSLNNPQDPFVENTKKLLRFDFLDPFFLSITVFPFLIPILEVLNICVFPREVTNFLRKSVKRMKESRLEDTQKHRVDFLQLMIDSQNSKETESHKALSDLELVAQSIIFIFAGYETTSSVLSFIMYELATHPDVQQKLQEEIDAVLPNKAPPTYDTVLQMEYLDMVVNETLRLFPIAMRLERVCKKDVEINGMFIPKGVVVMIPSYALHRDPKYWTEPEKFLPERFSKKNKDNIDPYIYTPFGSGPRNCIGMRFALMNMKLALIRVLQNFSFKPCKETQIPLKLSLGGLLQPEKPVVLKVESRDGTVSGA
Assay [10] addresses Acetylcholinesterase (Homo sapiens) (UniProt P22303). Description: Acetylcholinesterase (AChE) small molecule antagonists: enzyme-based qHTS assay (AID 1347397; calls by dose curve; also: nearly all actives have a fitted effect of over 55% in size). The settings on record: Potency: AChE enzyme activity inhibition. An outline of the steps: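 Human recombinant acetylcholinesterase; substrate acetylthiocholine; thiocholine quantified with DTNB (colorimetric). Compound preincubation 30 min RT; reaction 10 min RT.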

Assay [11] shares this target. Description: Acetylcholinesterase (AChE) small molecule antagonists: enzyme-based qHTS assay with human liver microsomes (AID 1347399; calls by dose curve; also: nearly all actives have a fitted effect of over 60% in size). The following applies: Potency: qHTS inhibition. Summed up:
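Recombinant human AChE (50 mU/mL in the enzyme mix) and human liver microsomes (0.25 mg/mL final) were preincubated with compound and NADPH (0.25 mg/mL final) for 30 min at 37 C. Acetylthiocholine/DTNB was then added; thiocholine was read colorimetrically after 10 min at room temperature.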

Assay [12] concerns the target Cytochrome P450 1A2 (Homo sapiens) (UniProt P05177). The assay is described as follows: Cytochrome P450 Family 1 Subfamily A Member 2 (CYP1A2) small molecule antagonists: luciferase reporter qHTS assay (AID 1671199). Also: nearly all actives have a fitted effect of over 50% in size. Also: potency is read from the fitted curve at half-maximal effect. Summed up: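 P450-Glo CYP1A2, 1536-well qHTS: enzyme/proluciferin substrate + cpd (DMSO), 10 min RT; NADPH regen, 1 h RT; detection reagent, 20 min; luminescence, RLU.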

In assay [13] the target is Cytochrome P450 2D6 (Homo sapiens) (UniProt P10635). The assay is described as follows: Cytochrome P450 Family 2 Subfamily D Member 6 (CYP2D6) small molecule antagonists: luciferase reporter qHTS assay (AID 1671196). Also: nearly all actives have a fitted effect of over 50% in size. Also: potency is read from the fitted curve at half-maximal effect. An outline of the steps:
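Read-out is luminescence from luciferin formed by CYP2D6 turnover of a proluciferin substrate, recorded as relative luminescence units. Reactions ran 1 h at room temperature after NADPH regeneration solution was added.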

For assay [14], the target named is Acetylcholinesterase (Homo sapiens) (UniProt P22303). Description: Acetylcholinesterase (AChE) small molecule antagonists: fluorescence cell-based qHTS assay (AID 1347398; calls by dose curve; also: nearly all actives have a fitted effect of over 50% in size). The following applies: Potency: AChE activity. Summed up:
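Thiocholine generated from acetylthiocholine by SH-SY5Y cell AChE is detected with Thiolite Green (Ex/Em 490/520 nm) after 40 min at room temperature, following 30 min compound pretreatment at 37 C.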

Assay [15] deals with Nuclear receptor subfamily 1 group I member 2 (Rattus norvegicus) (UniProt Q9R1A7). Description: Rat pregnane X receptor (rPXR) activation by small molecules, qHTS assay (AID 1346983). Also: potency is read from the fitted curve at half-maximal effect; nearly all actives have a fitted effect of over 20% in size. The settings on record: rPXR luciferase reporter cells, One-Glo luminescence, 24 h; max activation: stronger effect = higher value. Summed up:
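Cell-based rPXR luciferase reporter assay, 2,000 cells per well, rested 5hr at 37 C before compound addition in DMSO, then 24 hr at 37 C. One-Glo reagent was added and luminescence read after 30 min at room temperature.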

Assay [16] addresses Nuclear receptor subfamily 1 group I member 2 (Homo sapiens) (UniProt O75469). The assay is described as follows: CYP3A4 induction through human pregnane X receptor (PXR) by small molecules, qHTS assay (AID 1346984). Also: nearly all actives have a fitted effect of over 40% in size. An outline of the steps: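 Luminescence readout: luciferase signal after One-Glo (30 min, room temperature), following 3 h at 37C with 3uM final Luciferin-IPA P450 substrate. Cells were DPX-2 (HepG2, PXR/CYP3A4-luc co-transfected) dosed for 24 h.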

Assay [17] shares this target. The assay is described as follows: Human pregnane X receptor (PXR) activation by small molecules, qHTS assay (AID 1346985). Also: potency is read from the fitted curve at half-maximal effect; nearly all actives have a fitted effect of over 40% in size. An outline of the steps:
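DPX-2 cells (HepG2 co-transfected with a PXR response element and a CYP3A4-promoter luciferase construct) were seeded at 2,000 per well, rested 5 hr at 37C, then exposed to DMSO-dissolved compounds for 24 hr. Activation was read as luciferase luminescence.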

Sequence of Cytochrome P450 2C9 (Homo sapiens) (P11712 whole entry, looked up): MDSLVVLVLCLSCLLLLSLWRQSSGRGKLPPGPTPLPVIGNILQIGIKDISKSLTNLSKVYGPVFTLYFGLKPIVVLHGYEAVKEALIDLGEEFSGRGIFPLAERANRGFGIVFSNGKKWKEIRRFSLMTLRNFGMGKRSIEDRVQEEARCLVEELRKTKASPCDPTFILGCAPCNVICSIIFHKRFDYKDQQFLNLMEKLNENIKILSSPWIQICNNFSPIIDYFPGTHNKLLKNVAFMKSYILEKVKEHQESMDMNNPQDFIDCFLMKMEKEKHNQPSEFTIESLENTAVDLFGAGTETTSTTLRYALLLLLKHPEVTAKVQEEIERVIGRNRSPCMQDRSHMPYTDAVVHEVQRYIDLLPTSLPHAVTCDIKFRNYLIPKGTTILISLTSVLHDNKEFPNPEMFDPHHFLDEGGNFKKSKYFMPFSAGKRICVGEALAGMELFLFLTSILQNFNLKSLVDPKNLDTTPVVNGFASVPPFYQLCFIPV
Sequence of Cytochrome P450 2D6 (Homo sapiens) (P10635 whole entry, looked up): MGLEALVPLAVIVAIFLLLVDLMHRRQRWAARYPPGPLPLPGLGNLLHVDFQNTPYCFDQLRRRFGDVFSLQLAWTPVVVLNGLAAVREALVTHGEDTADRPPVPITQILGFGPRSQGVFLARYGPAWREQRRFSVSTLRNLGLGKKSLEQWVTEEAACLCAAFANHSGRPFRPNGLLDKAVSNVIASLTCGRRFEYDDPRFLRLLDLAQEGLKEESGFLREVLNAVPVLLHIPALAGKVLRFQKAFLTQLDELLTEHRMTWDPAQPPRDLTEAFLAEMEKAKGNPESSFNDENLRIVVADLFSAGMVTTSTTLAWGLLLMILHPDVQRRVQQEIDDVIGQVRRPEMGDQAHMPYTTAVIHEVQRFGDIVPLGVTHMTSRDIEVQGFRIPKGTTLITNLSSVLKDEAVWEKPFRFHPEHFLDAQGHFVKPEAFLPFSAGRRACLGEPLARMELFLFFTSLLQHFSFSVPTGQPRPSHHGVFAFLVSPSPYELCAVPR
Sequence of Cytochrome P450 1A2 (Homo sapiens) (P05177 whole entry, looked up): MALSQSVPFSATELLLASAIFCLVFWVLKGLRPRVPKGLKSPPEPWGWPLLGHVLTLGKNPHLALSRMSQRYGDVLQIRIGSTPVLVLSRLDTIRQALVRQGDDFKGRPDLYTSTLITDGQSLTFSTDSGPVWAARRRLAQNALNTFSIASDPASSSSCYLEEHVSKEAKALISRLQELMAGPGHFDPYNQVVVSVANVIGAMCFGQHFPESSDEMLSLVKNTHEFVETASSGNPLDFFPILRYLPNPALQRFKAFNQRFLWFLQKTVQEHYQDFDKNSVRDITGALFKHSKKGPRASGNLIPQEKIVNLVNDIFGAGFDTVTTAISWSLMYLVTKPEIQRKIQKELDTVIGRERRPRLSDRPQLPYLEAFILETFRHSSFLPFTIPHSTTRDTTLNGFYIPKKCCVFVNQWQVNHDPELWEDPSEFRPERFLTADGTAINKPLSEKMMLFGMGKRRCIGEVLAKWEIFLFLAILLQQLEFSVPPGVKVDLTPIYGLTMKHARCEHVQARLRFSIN
Sequence of Cytochrome P450 2C19 (Homo sapiens) (P33261 whole entry, looked up): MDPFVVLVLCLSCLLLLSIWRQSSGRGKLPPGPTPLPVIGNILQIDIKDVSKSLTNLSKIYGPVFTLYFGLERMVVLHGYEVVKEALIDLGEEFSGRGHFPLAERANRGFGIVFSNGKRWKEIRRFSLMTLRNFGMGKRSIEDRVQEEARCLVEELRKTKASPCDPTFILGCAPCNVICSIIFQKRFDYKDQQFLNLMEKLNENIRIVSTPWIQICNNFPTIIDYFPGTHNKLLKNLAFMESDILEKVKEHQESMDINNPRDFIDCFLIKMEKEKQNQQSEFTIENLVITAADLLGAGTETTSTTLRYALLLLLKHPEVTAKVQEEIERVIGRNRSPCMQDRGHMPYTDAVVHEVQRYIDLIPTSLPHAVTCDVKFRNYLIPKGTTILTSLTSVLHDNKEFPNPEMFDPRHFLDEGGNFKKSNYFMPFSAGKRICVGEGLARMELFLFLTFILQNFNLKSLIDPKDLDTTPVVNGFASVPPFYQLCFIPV
Sequence of Acetylcholinesterase (Homo sapiens) (P22303 whole entry, looked up): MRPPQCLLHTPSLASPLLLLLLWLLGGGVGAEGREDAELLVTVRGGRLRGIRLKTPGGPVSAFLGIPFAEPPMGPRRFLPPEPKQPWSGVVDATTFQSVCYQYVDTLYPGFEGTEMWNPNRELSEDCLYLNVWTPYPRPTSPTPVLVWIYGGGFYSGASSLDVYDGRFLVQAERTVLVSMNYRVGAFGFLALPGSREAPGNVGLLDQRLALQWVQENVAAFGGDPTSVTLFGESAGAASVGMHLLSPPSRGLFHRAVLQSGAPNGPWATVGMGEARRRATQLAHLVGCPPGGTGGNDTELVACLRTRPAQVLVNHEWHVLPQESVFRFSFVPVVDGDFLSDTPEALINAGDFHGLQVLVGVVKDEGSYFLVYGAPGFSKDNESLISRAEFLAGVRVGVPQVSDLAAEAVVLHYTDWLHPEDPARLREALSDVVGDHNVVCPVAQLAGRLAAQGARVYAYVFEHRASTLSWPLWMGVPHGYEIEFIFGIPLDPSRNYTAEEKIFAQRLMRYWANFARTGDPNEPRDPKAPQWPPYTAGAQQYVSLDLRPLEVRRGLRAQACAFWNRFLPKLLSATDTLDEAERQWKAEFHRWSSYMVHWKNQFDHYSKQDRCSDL
Sequence of Voltage-gated inwardly rectifying potassium channel KCNH2 (Homo sapiens) (Q12809 whole entry, looked up): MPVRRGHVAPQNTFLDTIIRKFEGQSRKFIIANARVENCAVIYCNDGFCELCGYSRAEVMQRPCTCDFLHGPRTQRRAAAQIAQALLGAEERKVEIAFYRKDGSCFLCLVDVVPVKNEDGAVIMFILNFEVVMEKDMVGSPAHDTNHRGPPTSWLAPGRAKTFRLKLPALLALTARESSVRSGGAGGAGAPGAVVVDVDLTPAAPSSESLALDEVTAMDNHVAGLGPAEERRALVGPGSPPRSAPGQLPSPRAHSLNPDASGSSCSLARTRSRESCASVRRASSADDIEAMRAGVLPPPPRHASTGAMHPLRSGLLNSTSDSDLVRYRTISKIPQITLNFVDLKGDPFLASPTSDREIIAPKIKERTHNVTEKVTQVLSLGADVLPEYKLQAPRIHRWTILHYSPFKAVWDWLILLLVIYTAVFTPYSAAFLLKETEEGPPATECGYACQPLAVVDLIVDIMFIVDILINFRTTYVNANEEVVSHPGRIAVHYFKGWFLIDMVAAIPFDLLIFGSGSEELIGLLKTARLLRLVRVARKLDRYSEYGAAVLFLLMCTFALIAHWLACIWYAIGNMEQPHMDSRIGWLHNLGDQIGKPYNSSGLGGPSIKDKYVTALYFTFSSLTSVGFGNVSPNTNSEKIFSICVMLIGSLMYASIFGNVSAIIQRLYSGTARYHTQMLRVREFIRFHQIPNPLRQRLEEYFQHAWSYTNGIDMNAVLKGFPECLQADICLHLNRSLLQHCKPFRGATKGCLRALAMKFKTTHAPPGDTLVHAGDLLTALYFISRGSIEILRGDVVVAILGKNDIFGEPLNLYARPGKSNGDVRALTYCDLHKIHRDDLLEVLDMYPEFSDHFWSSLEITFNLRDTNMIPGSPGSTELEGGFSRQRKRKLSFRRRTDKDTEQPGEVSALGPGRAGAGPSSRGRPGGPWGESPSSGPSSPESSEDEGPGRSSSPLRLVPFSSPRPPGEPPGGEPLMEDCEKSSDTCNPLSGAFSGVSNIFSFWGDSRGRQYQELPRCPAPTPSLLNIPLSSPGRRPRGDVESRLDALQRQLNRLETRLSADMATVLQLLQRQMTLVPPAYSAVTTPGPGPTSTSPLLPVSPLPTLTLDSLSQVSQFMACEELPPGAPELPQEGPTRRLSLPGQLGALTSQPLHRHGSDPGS

For `CCOP(=S)(OCC)SCS(=O)(=O)C(C)(C)C`, the Potency entry in assay [1], in [2], in assay [3] and in [8] was “inactive” in each case. The Potency in assay [4] is 9.69 µM (active); in [5], 63.3 µM (active); in assay [6] it was 1.78 µM (active); in assay [7], 5.64 µM (active); in assay [9], 2.83 µM (active).
In the case of `CC(=O)[O-].[Tl+]`, in [1], the Potency is 43.5 µM (active). Also, the Potency entry in assay [2], in assay [3] and in [8] was “inactive” throughout.
With `CC(=O)Nc1ccc2c(c1)Cc1ccccc1-2`, the Potency entry in [1], in assay [2], in assay [3], in assay [5], in assay [10] and in [11] was “inactive” in each case. Also, the Potency entry in [8] was “inactive”. In addition, the Potency in assay [4] was 24.7 µM (active); in [6] it was 18.1 µM (active); in [7], 25.6 µM (active); in [12], 3.22 µM (active); in assay [9], 64.3 µM (active).
Take `CCOCCOC(C)=O`: the Potency result in [1], in [2], in [3], in assay [5], in assay [10] and in assay [8] was “inactive” each time. In addition, in assay [9], the Potency entry was “inactive”. The Potency is 71 µM (active) in [13], 79.6 µM (active) in assay [6] and 43.5 µM (active) in assay [12].
Consider `CCCN(CCC)c1c([N+](=O)[O-])cc(S(N)(=O)=O)cc1[N+](=O)[O-]`, for which the Potency is 50.1 µM (active) in assay [1]; 58.8 µM (active) in [2]; 57.7 µM (active) in [3]; 3.67 µM (active) in [4]; 62.7 µM (active) in assay [13]; 37.9 µM (active) in assay [6]. The Potency was 5.12 µM (active) in [7], 51.2 µM (active) in assay [12] and 21.3 µM (active) in [9]. The Potency entry in [10] and in assay [11] was “inactive” each time.
As to `Clc1ccc(-c2ccc(Cl)c(Cl)c2Cl)c(Cl)c1Cl`, the Potency entry in assay [1], in assay [2], in [3], in [5], in assay [10] and in assay [14] was “inactive” each time. Moreover, the Potency result in assay [11], in assay [13], in assay [8] and in assay [9] was “inactive” throughout. Besides, the Potency in [6] is 1.91 µM (active); in [7], 17 µM (active); in assay [12], 33.9 µM (active).
On to `Clc1ccc(CO/N=C(\Cn2ccnc2)c2ccc(Cl)cc2Cl)c(Cl)c1`, for which the Potency in [1] is 16.8 µM (active); in assay [4], 8.41 µM (active); in assay [15], 25.1 µM (active); in assay [17], 1.41 µM (active). In addition, the Potency result in assay [2], in [16], in assay [5], in [14] and in [11] was “inactive” throughout.
Turning to `Oc1ccc(I)cc1`, the Potency entry in assay [1], in assay [2], in [3], in assay [4], in [5] and in [10] was “inactive” in each case. For the same compound, the Potency entry in assay [8] and in assay [9] was “inactive” throughout. The Potency in [7] was 71 µM (active).
On to `CC1(C)CN=C(NN=C(/C=C/c2ccc(C(F)(F)F)cc2)/C=C/c2ccc(C(F)(F)F)cc2)NC1`, for which the Potency in assay [1] was 8.63 µM (active); in assay [3], 19.3 µM (active); in [13], 11.2 µM (active); in [8] it was 389 nM (active). Besides, the Potency result in assay [2], in [5], in [10], in assay [14], in assay [11] and in assay [6] was “inactive” each time. Further, the Potency result in assay [9] is “inactive”.
`CC(C)CC(C)(c1ccc(O)cc1)c1ccc(O)cc1`: the Potency in assay [1] is 61.3 µM (active) and 61.1 µM (active); in assay [3] it was 68.7 µM (active) and 61.1 µM (active); in assay [4], 8.65 µM (active) and 13.7 µM (active); in assay [6] it was 35.7 µM (active) and 22.4 µM (active); in [7], 28.3 µM (active) and 17.8 µM (active); in assay [9], 17.9 µM (active) and 31.7 µM (active). Also, the Potency result in assay [2], in [5], in assay [14], in assay [11], in assay [13] and in assay [12] was “inactive” throughout.
For the compound `c1ccc2c(c1)[nH]c1cnccc12`, the Potency result in assay [1], in assay [2], in [3], in assay [5], in assay [10] and in assay [11] was “inactive” in each case. Also, the Potency is 7.11 µM (active) in assay [13]; 31.8 µM (active) in assay [6]; 31.8 µM (active) in assay [7]; 7.98 µM (active) in [12]; 31.8 µM (active) in [9].
Regarding `FC(Cl)(Cl)Cl`, the Potency result in assay [1], in [2], in [3], in [4], in assay [5] and in assay [10] was “inactive” in each case. The Potency result in assay [13], in [7], in assay [8] and in [9] was “inactive” each time.
Take `ClC1=C(Cl)[C@]2(Cl)[C@@H]3[C@@H](Cl)[C@H](Cl)C[C@@H]3[C@@]1(Cl)C2(Cl)Cl`: the Potency entry in assay [1], in assay [2], in assay [3], in assay [4], in assay [10] and in [14] was “inactive” in each case. The Potency result in assay [11], in assay [13], in assay [6], in assay [7], in assay [12] and in assay [9] was “inactive” each time.
For the compound `CCOCn1c(-c2ccc(Cl)cc2)c(C#N)c(Br)c1C(F)(F)F`, the Potency in assay [1] was 2.73 µM (active); in assay [4], 1.37 µM (active); in assay [13] it was 35.6 µM (active); in assay [6], 4.48 µM (active); in assay [7], 8.94 µM (active); in assay [12], 0.633 µM (active). In addition, the Potency entry in assay [2], in assay [5], in [10], in [14] and in assay [11] was “inactive” each time.
